Pf apPOL block – Pf-apPOL DNA polymerase inhibition; Recombinant Pf-apPOL, molecular beacon fluorescence, 1.5 h; inhibition, % at 10 µM; 210,000 compounds, 0.25% hits
mHTT-CaM PPI inh – mHTT-calmodulin interaction abrogation; P42858; AlphaScreen His-mHTT/GST-CaM binding, luminescence; inhibition, % at 15 µM; 190,000 compounds, 3.6% hits;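 note: 0% = both proteins with DMSO and 100% = one protein alone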
* marks the source's active call; other numbers are inactive results; i = inactive; . = no result given; ! = repeats disagree. The list is not random: actives were taken first. Their share in the collection is about 3.5%. Cut-off read from the data, not from the text of the source: active = inhibition above about 50%; inactive = the rest.

SMILES	Pf apPOL block	mHTT-CaM PPI inh
COc1ccc(Cl)cc1NC(=O)Nc1ccc2c(c1)C(=O)NCC2	-8.5	-9.6
CCCNC(=O)Cn1ccc2c(C)nn(C)c2c1=O	1.7	-5.6
COc1ccc(C(=O)C=Cc2ccc3c(c2)OCCO3)c(O)c1	5.7	14.3
O=[N+]([O-])c1cc([N+](=O)[O-])c2cccnc2c1N1CCOCC1	5.0	20.0
COc1ccc(O)c(C(=O)C=Cc2ccc3c(c2)OCCCO3)c1	0.9	80.1*
O=C(c1ccc(-c2ccccc2)cc1)N1CCN(C(=O)c2cccnc2)CC1	-8.2	8.9
CC1=NN(c2cc(C)nc(-c3ccccc3O)n2)C(=O)C1	-12.3	56.2*
COc1ccc(C)cc1NC(=O)CCC1CCCN(c2cc(NC3CC3)ncn2)C1 (centres undefined)	-7.8	10.5
Cc1ccc(C)c(NC(=O)CN2CCc3ccccc3C2C(=O)N2CCC(C)CC2)c1 (centres undefined)	-6.2	12.1
Cc1ccccc1CNC(=O)C1(C)CCCN(S(=O)(=O)c2ccc(F)c(Cl)c2)C1 (centres undefined)	-2.4	83.8*
Cc1cccc(N2CCN(CN3C(=O)C(=O)c4ccccc43)CC2)c1	-3.9	-1.0
O=[N+]([O-])c1ccc(CSc2cccc3cccnc23)cc1	-5.1	63.0*!
COc1ccc(OC)c(C2C(=C(O)c3ccccc3)C(=O)C(=O)N2CCCC(=O)O)c1 (centres undefined)	-3.0	-3.7
O=c1cc2oc3cc(O)c(O)cc3c(-c3ccccc3O)c-2cc1O	i	84.6*
COc1ccc(C)cc1NC(=O)C1CC(=O)N(CCc2c[nH]c3ccc(Cl)cc23)C1 (centres undefined)	-2.0	14.2
O=C1c2ccncc2C(=O)N1c1ccc(C23CC4CC(CC(C4)C2)C3)cc1	-4.6	-5.0
COc1ccc(Nc2c(Cl)cc(OC)cc2Cl)cc1	-4.8	.
CCN1CCC2(CC1)N=C(c1ccccc1)CC(c1cc(Cl)ccc1O)N2 (centres undefined)	-0.6	46.6
Cc1[nH]nc2nc(SCC(=O)NC3CCCCC3)n(-c3cccc(Cl)c3)c(=N)c12	-5.5	19.0
Cc1sc(C(=O)N2CCCC2)c2ncnc(NCc3ccc(Cl)cc3)c12	-5.6	40.6
Cc1ccc2c(C)nc(N=C(N)N)nc2c1	4.7	7.3
Cc1cccc(NC(=O)Cn2cccc2-c2nnc(C3CCC3)o2)c1C	-2.5	8.5
Cc1occc1C(=O)N1CCN(c2ccccn2)CC1	-10.2	-4.3
CCc1ccc(-n2[nH]c(=O)c(C=c3c(C)c(C#N)c4nc5ccccc5n4c3=O)c2O)cc1	5.6	57.0*
COc1cc(/C=C/c2ccc3cccc(O)c3n2)c(Cl)cc1O	-5.5	63.2*
SMILES	Pf apPOL block	mHTT-CaM PPI inh
CCc1cccc(C)c1N(C(=O)CSc1nc2ccccc2[nH]1)C(C)COC (centres undefined)	-6.1	52.0*
O=C(NCCc1cccnc1)C1CCCN(c2nnc3ccc(C(F)(F)F)cn23)C1 (centres undefined)	-0.4	1.7
O=C(O)c1cc(Cl)ccc1-c1ccc(/C=C/c2cc(C(F)(F)F)[nH]c(=O)n2)o1	-0.6	13.0
CCOc1ccc(-c2csc(Nc3ccc(F)cc3)n2)cc1[N+](=O)[O-]	0.4	90.6*
Cc1oc2c3c(ccc2c(=O)c1-c1ccccc1)OCN(Cc1ccccn1)C3	-10.1	69.1*
CS(=O)(=O)NC1CC2CC1CN2C(=O)c1cc2c(s1)CCCC2 (centres undefined)	2.2	2.5
Cc1ccc(C)c(NC(=O)C2CC(=O)N(CCc3c[nH]c4ccc(Cl)cc34)C2)c1 (centres undefined)	0.7	66.7*
Cc1cc(C2C(C#N)=C(N)N(c3c(F)cccc3F)C3=C2C(=O)CC(C)(C)C3)c(C)s1 (centres undefined)	1.9	20.0
O=C1c2ccccc2C(=O)N1CCNCCNCCN1C(=O)c2ccccc2C1=O	4.4	-3.0
CC1CCN(C(=O)c2cnn3c(C(C)(C)C)ccnc23)CC1	0.6	-4.2
CC(C)CN(CCNC(=O)C1CC(=O)N(c2ccc(F)c(Cl)c2)C1)CC(C)C (centres undefined)	-4.0	3.7
O=C(Cc1nnc(-c2ccccc2)o1)N1CCSCC1	3.2	-7.5
CC(C)C1C(=O)N(Cc2cn(CCC3OCCO3)nn2)CCS(=O)(=O)N1Cc1ccc(-c2ccc(Cl)c(Cl)c2)cc1 (centres undefined)	-11.1	98.0*
Cc1ccc(C2CC(C(F)(F)F)n3nc(C(N)=O)c(Cl)c3N2)cc1 (centres undefined)	-4.7	25.0
CN1C(=O)CC(C(=O)O)SC1=Nc1cccc(F)c1 (centres undefined)	0.7	-1.0
O=C(NC1CCCCCC1)c1cccc(-c2nccnc2N2CCCC2)c1	-2.6	-5.2
Cc1cc(C(=O)N2CCC3(C2)NCc2ccccc2NC3=NCc2ccccc2)n[nH]1 (centres undefined)	-0.6	9.8
CCCCC(=O)NC(c1ccc(OC)cc1)c1cc(Cl)c2cccnc2c1O (centres undefined)	9.6	26.0
O=C(CSc1cn(Cc2ccc(F)cc2)c2ccccc12)N1CCCCCC1	-8.1	70.0*
COc1ccc(-c2nc3cccnc3n2C2CCN(C(=O)Nc3cccc(OC)c3)C2)cc1 (centres undefined)	-8.2	46.5
C=CCc1cccc(C2Nc3ccccc3C(=O)N2O)c1O (centres undefined)	57.4*	28.0
CCc1nc2cc(-c3noc(-c4ccncc4)n3)ccc2o1	1.4	-15.2
CN(C)c1cccc(C(=O)Nc2ccc3ncnc(N4CCCC4)c3c2)c1	8.6	76.0*
Brc1cnc2nc(COc3ccccc3)[nH]c2c1	-12.1	-2.7
Cc1oc(C2CCN(C(=O)c3ccc(C#N)cc3)CC2)nc1C(=O)N1CCSCC1	-3.7	-1.0
SMILES	Pf apPOL block	mHTT-CaM PPI inh
Cc1ccc(/C=c2\sc3n(c2=O)C(N)=C(C#N)C(c2ccc(C)o2)C=3C#N)o1 (centres undefined)	6.8	59.0*
COc1ccc(/C=C2\NC(=O)N(Cc3ccccc3F)C2=O)cc1Br	-8.7	-1.0
COc1ccc(CNc2ccccc2SC)cc1OC	2.7	15.1
Cc1cc(C)cc(NC(=O)N2CCC(c3nc(C(=O)N4CCOCC4)c(C)o3)CC2)c1	0.0	4.8
COc1cccc(C(=O)Nc2c3c(nn2-c2ccc(C)cc2C)CSC3)c1OC	-2.7	50.0*
CC(C)C(=O)N1CCc2c(nc3cc(-c4ccccc4Cl)[nH]n3c2=O)C1	-1.3	12.3
Cc1ccccc1C(=O)NCCSC1CCCCC1	-1.2	-8.2
O=C(CN1c2ccccc2Sc2ccccc21)NN=Cc1ccco1	61.8*	.
CCCc1cc(-c2oncc2-c2ccc3c(c2)OCCO3)c(O)cc1OC	3.0	63.0*
Brc1ccc(C=NC23CN4CN(CN(C4)C2)C3)cc1	.	-8.4
Cc1ccc(N2CC(C(=O)N3CCCC3)CC2=O)cc1 (centres undefined)	-0.1	-1.7
Cc1ccccc1C(=O)Nc1cccc(N=Cc2cc([N+](=O)[O-])cc([N+](=O)[O-])c2O)c1	-1.3	48.0
Cc1cccc(CNc2cc(-n3nc(C)cc3C)ncn2)c1	-2.6	-3.5
CC(C)c1nnc2ccc(NC(=O)c3ccccc3Cl)cn12	-0.2	-8.8
N#Cc1cccc(CN2CCCC(c3nc(-c4ccncc4)n[nH]3)C2)c1 (centres undefined)	-6.6	18.5
COc1ccc2nc(SC(=O)c3ccccc3)nc(C)c2c1	-5.1	100.0*

Bioassay records from PubChem.
